This note sets out measurements from PubChem BioAssay (EPA / NIEHS).

Molecules are shown by their SMILES. Inconclusive results are not listed. Calls of active or inactive are those of the source. Rule for the calls, unless noted: active = hit-call score of the fitted dose curve at least 0.9, where 1 is the maximum; inactive = score below 0.9.

Sequence of Nuclear receptor subfamily 1 group I member 3 (Homo sapiens) (Q14994 whole entry, looked up, the tested form may be a part): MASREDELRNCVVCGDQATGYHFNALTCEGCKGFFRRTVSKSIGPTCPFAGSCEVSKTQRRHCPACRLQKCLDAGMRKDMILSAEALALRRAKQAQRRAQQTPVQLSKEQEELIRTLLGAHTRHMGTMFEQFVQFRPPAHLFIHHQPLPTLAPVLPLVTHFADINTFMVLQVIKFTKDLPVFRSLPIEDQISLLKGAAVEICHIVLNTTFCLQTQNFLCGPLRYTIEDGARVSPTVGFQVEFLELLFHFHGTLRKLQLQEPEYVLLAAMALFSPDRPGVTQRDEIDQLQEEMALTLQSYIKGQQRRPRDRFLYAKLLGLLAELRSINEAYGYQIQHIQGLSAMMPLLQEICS
Sequence of Estrogen receptor (Homo sapiens) (P03372 whole entry, looked up, the tested form may be a part): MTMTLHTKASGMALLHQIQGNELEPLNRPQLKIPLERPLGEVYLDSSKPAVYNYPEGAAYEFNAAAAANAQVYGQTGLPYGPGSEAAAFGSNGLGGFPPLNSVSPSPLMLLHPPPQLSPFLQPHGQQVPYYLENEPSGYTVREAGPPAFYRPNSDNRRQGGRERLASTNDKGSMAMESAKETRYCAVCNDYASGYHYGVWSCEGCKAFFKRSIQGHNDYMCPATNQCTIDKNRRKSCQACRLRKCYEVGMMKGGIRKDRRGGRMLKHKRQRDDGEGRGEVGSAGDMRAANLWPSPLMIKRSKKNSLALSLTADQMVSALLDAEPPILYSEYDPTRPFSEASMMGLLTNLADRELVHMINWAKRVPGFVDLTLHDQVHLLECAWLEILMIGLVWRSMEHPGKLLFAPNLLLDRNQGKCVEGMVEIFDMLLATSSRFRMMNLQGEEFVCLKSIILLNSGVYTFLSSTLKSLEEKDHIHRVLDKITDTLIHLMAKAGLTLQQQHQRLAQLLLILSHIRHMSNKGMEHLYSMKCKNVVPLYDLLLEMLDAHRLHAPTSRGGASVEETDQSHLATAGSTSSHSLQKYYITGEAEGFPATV

Tested on in the first assay: not listed separately
The experiment in a line: ATG_TGFb_CIS: Attagene CIS-FACTORIAL HepG2 Assay for human Transforming Growth Factor (TGF) (AID 2282967). To be noted: HepG2 Attagene CIS TGFb reporter, mRNA transcription; actives raise or lower the signal. The method, boiled down: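 HepG2 cells transiently transfected with cis-promoter-driven multiplexed reporter units; 24 h compound exposure. Reporter mRNA measured by RT-PCR, 6-FAM labeling, HpaI digestion and capillary electrophoresis; bidirectional fit versus DMSO baseline.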
Consider `CC1(C)[C@H]2CC[C@]1(C)[C@H](O)C2`, for which the call was inactive.
With `CN1Cc2c(N)cccc2C(c2ccccc2)C1` (configuration not stated), the call was inactive.
Take `OCCCCCO`: the compound was classed as inactive.
Same read-out and setting: for `O=c1[nH]c(=O)n([C@H]2CCCO2)cc1F` the value was “inactive”; for `O=C(O)CCSCCC(=O)O`, “inactive”; for `CCCC[n+]1ccccc1`, “inactive”.
With `CCC/C=C/C=O`, the outcome was inactive.
As to `O=C(Nc1ccccc1)c1cc([N+](=O)[O-])ccc1Cl`, the compound was classed as inactive.
Take `C[C@H]1C[C@@H]2[C@H]([C@@H](O)C[C@@]3(C)[C@H]2CC[C@]3(O)C(=O)CO)[C@@]2(C)C=CC(=O)C=C12`: the compound was classed as inactive.
On the same count and under the same terms, as for `COc1c(Cl)c(Cl)c(Cl)c(Cl)c1Cl`, the entry is “inactive”; as for `O=C(O)c1cn(C2CC2)c2cc(N3CCNCC3)c(F)cc2c1=O`, “inactive”; as for `Nc1ccc(S(N)(=O)=O)cc1`, “inactive”.
As for `CNCCO`, the outcome was inactive.
Consider `OCc1cccnc1`, for which the compound was called inactive.
Still for that read-out and setting: for `Cc1cc(C2(c3cc(C)c(O)cc3C)OS(=O)(=O)c3ccccc32)c(C)cc1O` the value was “inactive”.
Take `Cc1cccc(Nc2ccccc2C(=O)O)c1C`: the call was inactive.
Regarding `CC(=O)Nc1ccc(CC(=O)O)cc1`, the compound was classed as inactive.
As to `CC(C)[C@H]1CC[C@@H](C)CC1=O`, the call was inactive.
As for `CC1CCC2CC1C2(C)C` (configuration not stated), the result was inactive.
As to `C=CC(=O)OCCOCCOCC`, the result was inactive.
For `COCCCOc1ccnc(CS(=O)c2nc3ccccc3[nH]2)c1C` (configuration not stated), the compound was called inactive.
On the same count and under the same terms, as for `CC1CC(OC(=O)c2ccccc2O)CC(C)(C)C1` (configuration not stated), the entry is “inactive”; as for `O=C(O)c1cn(-c2ccc(F)cc2)c2cc(N3CCNCC3)c(F)cc2c1=O`, “inactive”.

Another assay has as its target Nuclear receptor subfamily 1 group I member 3 (Homo sapiens) (UniProt Q14994). The experiment in a line: ATG_CAR_TRANS: Attagene TRANS-FACTORIAL HepG2 Assay for human Constitutive Androstane Receptor (CAR) (AID 2282969; active = hit-call score of the fitted dose curve at least 0.9, where 1 is the maximum;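 note: activators raise reporter mRNA above DMSO so AC50 marks induction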). To be noted: HepG2 Attagene TRANS-FACTORIAL CAR reporter. Summed up: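 Readout is reporter mRNA induction, quantified by fluorescent primer extension and capillary electrophoresis after RT-PCR. Cells were HepG2 transiently carrying chimeric NR-Gal4 constructs with GAL4-UAS reporters, treated for 24 h; activity scored upward from DMSO.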
For the compound `Clc1nc(C(Cl)(Cl)Cl)c(Cl)c(Cl)c1Cl`, the outcome was inactive.
The same measure, in the same setting: for `CCCCCCCCCCCCSC` the value was “inactive”.
Same read-out and setting: for `O=C[C@@H](O)[C@H](O)[C@H](O)CO` the value was “inactive”.
With `CC1(C)[C@H]2CC[C@]1(C)[C@H](O)C2`, the outcome was inactive.
With `OCCCCCO`, the outcome was inactive.
As for `O=C(Nc1ccccc1)c1cc([N+](=O)[O-])ccc1Cl`, the compound was classed as inactive.
Same read-out and setting: as for `COc1c(Cl)c(Cl)c(Cl)c(Cl)c1Cl`, the entry is “inactive”; as for `Nc1ccc(S(N)(=O)=O)cc1`, “inactive”.
Turning to `OCc1cccnc1`, the result was inactive.
For the compound `Cc1cc(C2(c3cc(C)c(O)cc3C)OS(=O)(=O)c3ccccc32)c(C)cc1O`, the result was inactive.
With `CC1CCC2CC1C2(C)C` (configuration not stated), the outcome was inactive.
Regarding `CC1CC(OC(=O)c2ccccc2O)CC(C)(C)C1` (configuration not stated), the compound was called inactive.

For the next assay, the target named is Estrogen receptor (Homo sapiens) (UniProt P03372). The experiment in a line: ATG_ERa_TRANS: Attagene TRANS-FACTORIAL HepG2 Assay for human Estrogen Receptor alpha (ERa) (AID 2282970; active = hit-call score of the fitted dose curve at least 0.9, where 1 is the maximum). The following applies: HepG2 Attagene TRANS ERa GAL4 reporter, mRNA. The method, boiled down:
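After 24 h of compound treatment, RNA from HepG2 cells bearing transfected GAL4-UAS reporter constructs is converted to cDNA, amplified and fluorescently labelled. Capillary electrophoresis resolves the ERa-linked reporter; DMSO serves as negative control.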
With `Clc1nc(C(Cl)(Cl)Cl)c(Cl)c(Cl)c1Cl`, the call was inactive.
Consider `Cc1ccc(S)cc1`, for which the AC50 (in general, the midpoint of the concentration-response curve, whichever way the signal moves) was 25.4 µM (active).
Still for that read-out and setting: for `Clc1ccc2c(c1)C(N1CCNCC1)=Nc1ccccc1O2` the value was 50.1 µM (active).
With `OCCCCCO`, the AC50 is 76.1 µM (active).
On to `O=C(O)CCSCCC(=O)O`, for which the compound was classed as inactive.
In the case of `O=C(Nc1ccccc1)c1cc([N+](=O)[O-])ccc1Cl`, the AC50 is 5.47 µM (active).
`OCc1cccnc1`: the compound was classed as inactive.
For `Cc1cc(C2(c3cc(C)c(O)cc3C)OS(=O)(=O)c3ccccc32)c(C)cc1O`, the AC50 was 4.2 µM (active).
`CC(=O)Nc1ccc(CC(=O)O)cc1`: the outcome was inactive.

The next assay deals with X-box-binding protein 1 (Homo sapiens) (UniProt P17861). The experiment in a line: ATG_Xbp1_CIS: Attagene CIS-FACTORIAL HepG2 Assay for human X-box Binding Protein 1 (XBP1) (AID 2282972). To be noted: HepG2 XBP1 cis-element reporter, Attagene multiplex; actives raise or lower the signal. Summed up: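 HepG2, transient MRTU transfection (cis-promoter driven), 24 h compound exposure. Total RNA → oligo(dT) RT → PCR → 6-FAM labeling → HpaI cut → CE. Bidirectional fit vs DMSO.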
Sequence of X-box-binding protein 1 (Homo sapiens) (P17861 whole entry, looked up): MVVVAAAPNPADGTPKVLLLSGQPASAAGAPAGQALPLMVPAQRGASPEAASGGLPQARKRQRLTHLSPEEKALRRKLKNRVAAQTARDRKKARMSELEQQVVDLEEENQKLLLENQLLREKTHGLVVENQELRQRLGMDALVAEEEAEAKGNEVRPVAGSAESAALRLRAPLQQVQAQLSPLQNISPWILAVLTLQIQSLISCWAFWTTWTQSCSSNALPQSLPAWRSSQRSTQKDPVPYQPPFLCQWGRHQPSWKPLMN
As to `CCCCCCC#CC(=O)OC`, the compound was classed as inactive.
For `COc1ccnc(CS(=O)c2nc3cc(OC(F)F)ccc3[nH]2)c1OC` (configuration not stated), the compound was called inactive.
`Clc1nc(C(Cl)(Cl)Cl)c(Cl)c(Cl)c1Cl`: the outcome was inactive.
For the compound `C=C(C)C1CCC(C)CC1O` (configuration not stated), the compound was called inactive.
For `CSc1nc(NC2CC2)nc(NC(C)(C)C)n1`, the compound was called inactive.
`CCO[Si](CCCS)(OCC)OCC`: the compound was classed as inactive.
For `CCCCC[Si](OCC)(OCC)OCC`, the call was inactive.
Turning to `CC(=O)O[C@H](CC(=O)[O-])C[N+](C)(C)C`, the call was inactive.
Same read-out and setting: as for `CCCCCCCCCCCCSC`, the entry is “inactive”; as for `O=C[C@@H](O)[C@H](O)[C@H](O)CO`, “inactive”.
`OC1OC[C@@H](O)[C@H](O)[C@H]1O` (some centres not stated): the outcome was inactive.
Still for that read-out and setting: as for `CCCCCCCCCCN`, the entry is “inactive”.
For the compound `Cc1ccc(S)cc1`, the AC50 is 53.5 µM (active).
`CC(CN1c2ccccc2Sc2ccccc21)N(C)C` (configuration not stated): the AC50 is 24.2 µM (active).
As for `Clc1ccc2c(c1)C(N1CCNCC1)=Nc1ccccc1O2`, the AC50 is 33.4 µM (active).
As to `CC1(C)[C@H]2CC[C@]1(C)[C@H](O)C2`, the call was inactive.
Same read-out and setting: as for `CN1Cc2c(N)cccc2C(c2ccccc2)C1` (configuration not stated), the entry is “inactive”.
As for `OCCCCCO`, the outcome was inactive.
As for `O=c1[nH]c(=O)n([C@H]2CCCO2)cc1F`, the outcome was inactive.
With `O=C(O)CCSCCC(=O)O`, the result was inactive.
As for `CCCC[n+]1ccccc1`, the call was inactive.
For the compound `CCC/C=C/C=O`, the outcome was inactive.
Turning to `O=C(Nc1ccccc1)c1cc([N+](=O)[O-])ccc1Cl`, the AC50 is 4.35 µM (active).
Consider `C[C@H]1C[C@@H]2[C@H]([C@@H](O)C[C@@]3(C)[C@H]2CC[C@]3(O)C(=O)CO)[C@@]2(C)C=CC(=O)C=C12`, for which the compound was called inactive.
Turning to `COc1c(Cl)c(Cl)c(Cl)c(Cl)c1Cl`, the result was inactive.
The same measure, in the same setting: as for `O=C(O)c1cn(C2CC2)c2cc(N3CCNCC3)c(F)cc2c1=O`, the entry is “inactive”; as for `Nc1ccc(S(N)(=O)=O)cc1`, “inactive”; as for `CNCCO`, “inactive”.
For `OCc1cccnc1`, the compound was classed as inactive.
Same read-out and setting: for `Cc1cc(C2(c3cc(C)c(O)cc3C)OS(=O)(=O)c3ccccc32)c(C)cc1O` the value was “inactive”; for `Cc1cccc(Nc2ccccc2C(=O)O)c1C`, “inactive”.
As to `CC(=O)Nc1ccc(CC(=O)O)cc1`, the result was inactive.
`CC(C)[C@H]1CC[C@@H](C)CC1=O`: the call was inactive.
On the same count and under the same terms, as for `CC1CCC2CC1C2(C)C` (configuration not stated), the entry is “inactive”.
As for `C=CC(=O)OCCOCCOCC`, the AC50 is 135 µM (active).
As for `COCCCOc1ccnc(CS(=O)c2nc3ccccc3[nH]2)c1C` (configuration not stated), the outcome was inactive.
`CC1CC(OC(=O)c2ccccc2O)CC(C)(C)C1` (configuration not stated): the result was inactive.
Still for that read-out and setting: as for `O=C(O)c1cn(-c2ccc(F)cc2)c2cc(N3CCNCC3)c(F)cc2c1=O`, the entry is “inactive”.
